# Assay results as given in PubChem BioAssay.
# Values joined by “and” are separate entries in the source; they are usually repeats but may differ in a detail not shown here. Equal values may be shown once. The source holds several records for some structures; these can differ, active in one and inactive in another. Active and inactive are the calls of the source.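 How the source made its calls, unless noted: active means compounds whose cell count with miR-34 switched on is under 0.7 times the count with it off; inactive means the rest.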
# How the values were obtained:
# [1] = stimulators of nuclear beta-catenin in C2C12, primary screen, imaging, WNT3A-conditioned medium, mouse C2C12, NPC library (AID 1117326; in the data active means nuclear beta-catenin stimulation mostly above about 4.2%, no sharp cut-off; inactive means mostly below about 10%); conditions: stronger effect = higher value
# [2] = stimulators of insulin release from INS-1E, primary screen, cell-based, 5 mM glucose, NPC library (AID 1117329;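 active means compound raises insulin release from rat beta cells at 5 mM glucose, no numeric limit stated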); conditions: rat INS-1E insulin secretion, at 10 µM, stronger effect = higher value
# [3] = growth inhibition of GSK3B-pretreated HCT116 cells – cell-based, CellTiter-Glo, 0.2 to 20 µM (AID 1117336;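 active means compounds lowering colon cancer cell viability after pretreatment blocking the GSK3B kinase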); conditions: HCT116 viability after GSK3B inhibitor, at 20 µM, stronger effect = higher value
# [4] = inhibition of endothelial tube formation, primary screen, imaging, VEGF stimulated, CD31 staining, tube area, NPC library (AID 1117340;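 active means compound that reduces growth-factor-driven endothelial tube area in a mixed cell culture, no cutoff stated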); conditions: VEGF-stimulated ADSC/ECFC co-culture, at 10 µM, stronger effect = higher value
# [5] = glucagon-like peptide 1 release enhancers, primary assay, NCI-H716 cell line, NPC library (AID 1117341;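 active means compound raises GLP1 secretion from the human gut endocrine cells, with no numeric limit stated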); conditions: NCI-H716 cells, at 10 µM, stronger effect = higher value
# [6] = HCT116 colon cancer cell growth inhibition, primary screen, CellTiter-Glo luminescence, NPC library (AID 1117342;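 active means compounds that lower survival of HCT116 colon cancer cells in the luminescence readout, no numeric limit stated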); conditions: at 20 µM (top of the series)
# [7] = CellTiter-Glo luminescent readout of SW480 viability loss, NPC library primary (AID 1117343;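 active means compounds that lower viability of the colon cancer cells in the luminescence readout, with no numeric limit stated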); conditions: CellTiter-Glo luminescence; at 20 µM (top of the series) unless noted
# [8] = decreased DLD-1 cellular survival, CellTiter-Glo luminescent readout, NPC compound collection, primary HTS (AID 1117346;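 active means compounds that lower survival of DLD-1 colon cancer cells in the luminescence readout, no cutoff given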); conditions: DLD-1 viability, CellTiter-Glo luminescence; at 20 µM (top of the series)
# [9] = differential killing of epithelial or mesenchymal cells, primary screen, imaging, PC-3E GFP, TEM4-18 mCherry, co-culture (AID 1345086;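 active means compounds killing one labelled cell type while sparing the other, by normalised counts and ratio limits, not self-fluorescent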;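 on all read-outs here: cells exposed to compound for 72 h before imaging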;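 on red/green cell ratio (normalised): normalised mesenchymal count divided by normalised epithelial count so high means epithelial killing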); conditions: imaging cell counts, at 1 µM; for red/green cell ratio (normalised): actives lie on both sides, counts scaled to control wells, 1 = unselective
# [10] = sensitizers of A549 cells to miR-34 induction, primary screen, imaging, A549 dox-inducible miR-34, nuclei and caspase counts (AID 1347080); conditions: A549 miR-34 inducible, Hoechst nuclei count, 48 h
# [11] = target: NAD(+) hydrolase SARM1 (Homo sapiens) (UniProt Q6SZW1); assay: SARM1 TIR NADase inhibitors, cell lysate, NAD-Glo luminescence (AID 1508614;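 active means compound whose remaining NAD level is above about 45 nM, limit read from the data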); conditions: SAM-TIR HEK293T lysate NADase, at 1 µM, stronger effect = higher value
# Chain of NAD(+) hydrolase SARM1 (Homo sapiens) (Q6SZW1 whole entry, looked up): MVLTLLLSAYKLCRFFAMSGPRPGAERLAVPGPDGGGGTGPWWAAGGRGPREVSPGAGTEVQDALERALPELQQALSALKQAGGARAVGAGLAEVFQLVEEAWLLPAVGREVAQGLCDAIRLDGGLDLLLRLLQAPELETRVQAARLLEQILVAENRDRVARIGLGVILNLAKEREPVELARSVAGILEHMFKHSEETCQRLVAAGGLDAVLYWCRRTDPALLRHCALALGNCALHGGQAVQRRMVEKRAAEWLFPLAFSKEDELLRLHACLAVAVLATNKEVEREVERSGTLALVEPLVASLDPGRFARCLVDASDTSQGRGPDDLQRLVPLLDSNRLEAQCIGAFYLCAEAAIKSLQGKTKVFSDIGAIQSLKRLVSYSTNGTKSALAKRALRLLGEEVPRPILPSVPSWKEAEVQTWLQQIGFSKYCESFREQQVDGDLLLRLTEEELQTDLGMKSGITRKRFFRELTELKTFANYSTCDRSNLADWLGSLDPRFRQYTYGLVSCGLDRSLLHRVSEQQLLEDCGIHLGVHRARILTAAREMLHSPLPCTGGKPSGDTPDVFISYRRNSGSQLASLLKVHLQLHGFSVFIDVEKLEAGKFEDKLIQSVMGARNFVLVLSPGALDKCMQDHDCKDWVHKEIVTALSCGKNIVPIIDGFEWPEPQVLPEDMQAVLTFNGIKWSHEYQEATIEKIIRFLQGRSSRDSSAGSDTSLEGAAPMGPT
# [12] = liver-stage malaria parasite growth inhibition, primary screen, cell-based, HepG2, luciferase luminescence, HepG2 viability (AID 624349; in the data active means parasite load remaining mostly below about 12%, no sharp cut-off; inactive means mostly above about 10%;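 further: 100% = mean of DMSO negative control wells on the same plate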); conditions: P. berghei liver stage in HepG2, luciferase luminescence, concentration not given here; parasite load remaining: stronger effect = lower value; viability: measured here: HepG2 viability without parasites
# [13] = survival rescue of mitochondrial mutant cells in low glucose, primary screen, MELAS cybrids, Rieske KO mouse fibroblasts, CellTiter-Glo (AID 1508586;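 active means mean z-score across replicates of 1.96 or higher in either the MELAS or the Rieske mutant cell line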;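 further: z relative to plate mean and SD of compound and empty wells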)
# [14] = hESC survival regulators, cell-based (AID 493140; call rule not given here;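 further: cells exposed to compounds for four days before counting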); conditions: human embryonic stem cell survival screen; stronger effect = higher value
# [15] = measured here: epithelial PC-3E GFP cell survival
# [16] = measured here: mesenchymal TEM4-18 mCherry cell survival
# [17] = stronger effect = lower value, cell number ratio, induced over uninduced
# [18] = measured here: relative caspase fold change +Dox/-Dox
# [19] = measured here: total cells with miR-34 induction, stronger effect = lower value
# [20] = measured here: total cells without miR-34 induction
# [21] = MELAS cybrid survival, CellTiter-Glo 48 h, stronger effect = higher value
# [22] = Rieske KO mouse fibroblast survival, CellTiter-Glo 72 h
compound,measurement,setting,value
O=[N+]([O-])c1ccc(O)c2ncccc12,nuclear beta-catenin stimulation,[1]; at 10 µM,45.6% (active)
same,nuclear beta-catenin stimulation,"[1]; stimulation, at 2 µM",1.9%
same,insulin secretion stimulation,[2],-1.1% (inactive)
same,viability decrease,[3],95.8% (active)
same,tube area decrease,[4],102% (active)
same,GLP1 secretion stimulation,[5],-11.4% (inactive)
same,inhibition of viability,[6],76.5% (active)
same,viability decrease (inhibition),[7],112% (active)
same,viability decrease (inhibition),[8],80.7% (active)
same,red/green cell ratio (normalised),[9],0.89 (inactive)
same,normalised cell number,[9]; [15],1.07
same,normalised cell number,[9]; [16],0.95
same,fold change,[10]; [17],0.979 (inactive)
same,fold change,[10]; [18],0.972
same,cell count,[10]; [19],2410
same,cell count,[10]; [20],2460
same,remaining NAD,[11],10 nM (inactive)
CC(C)Cn1cnc2c(N)nc3ccccc3c21,parasite load remaining,[12],11.9% (inactive)
same,viability,[12],62.5%
same,nuclear beta-catenin stimulation,[1]; at 10 µM,1.6% (inactive)
same,nuclear beta-catenin stimulation,"[1]; stimulation, at 2 µM",0.2%
same,insulin secretion stimulation,[2],0% (inactive)
same,viability decrease,[3],-1.15% (inactive)
same,tube area decrease,[4],-3.6% (inactive)
same,GLP1 secretion stimulation,[5],0.6% (inactive)
same,inhibition of viability,[6],-6.6% (inactive)
same,viability decrease (inhibition),[7],49.5% (inactive)
same,viability decrease (inhibition),[8],0.7% (inactive)
same,red/green cell ratio (normalised),[9],1.33 (inactive)
same,normalised cell number,[9]; [15],1.11
same,normalised cell number,[9]; [16],1.48
same,fold change,[10]; [17],0.846 (inactive)
same,fold change,[10]; [18],0.971
same,cell count,[10]; [19],9200
same,cell count,[10]; [20],10900
same,z-score,[13]; [21],0.0496 (inactive) and 0.611 (inactive)
same,z-score,[13]; [22],0.716 and 0.772
same,remaining NAD,[11],10 nM (inactive)
CC(S)C(=O)NCC(=O)O (configuration not stated),nuclear beta-catenin stimulation,[1]; at 10 µM,-0.5% (inactive)
same,nuclear beta-catenin stimulation,"[1]; stimulation, at 2 µM",0.7%
same,insulin secretion stimulation,[2],-0.8% (inactive)
same,viability decrease,[3],-7.03% (inactive)
same,tube area decrease,[4],17.7% (inactive)
same,GLP1 secretion stimulation,[5],-1.7% (inactive)
same,inhibition of viability,[6],-7.95% (inactive)
same,viability decrease (inhibition),[7],46.8% (inactive)
same,viability decrease (inhibition),[8],0.37% (inactive)
same,red/green cell ratio (normalised),[9],0.9 (inactive)
same,normalised cell number,[9]; [15],1.06
same,normalised cell number,[9]; [16],0.94
same,fold change,[10]; [17],0.956 (inactive) and 0.886 (inactive)
same,fold change,[10]; [18],0.809 and 0.891
same,cell count,[10]; [19],8410 and 8420
same,cell count,[10]; [20],8800 and 9500
same,z-score,[13]; [21],-0.286 (inactive)
same,z-score,[13]; [22],0.558
same,remaining NAD,[11],10 nM (inactive)
NCCCNCCSP(=O)(O)O,parasite load remaining,[12],26.6% (inactive)
same,viability,[12],110%
same,nuclear beta-catenin stimulation,[1]; at 10 µM,-1.3% (inactive)
same,nuclear beta-catenin stimulation,"[1]; stimulation, at 2 µM",0.9%
same,insulin secretion stimulation,[2],3% (inactive)
same,viability decrease,[3],-4.2% (inactive)
same,tube area decrease,[4],-8.5% (inactive)
same,GLP1 secretion stimulation,[5],-1.2% (inactive)
same,inhibition of viability,[6],2.2% (inactive)
same,viability decrease (inhibition),[7],0.3% (inactive)
same,viability decrease (inhibition),[8],0% (inactive)
same,red/green cell ratio (normalised),[9],1.19 (inactive)
same,normalised cell number,[9]; [15],1.03
same,normalised cell number,[9]; [16],1.23
same,fold change,[10]; [17],1.03 (inactive) and 0.865 (inactive)
same,fold change,[10]; [18],1.84 and 1.27
same,cell count,[10]; [19],10300 and 9430
same,cell count,[10]; [20],10000 and 10900
same,z-score,[13]; [21],0.141 (inactive) and 0.413 (inactive)
same,z-score,[13]; [22],-0.0647 and -0.947
same,remaining NAD,[11],10 nM (inactive)
Cn1c(=O)c2c(ncn2CC2OCCO2)n(C)c1=O,parasite load remaining,[12],22.8% (inactive)
same,viability,[12],112%
same,nuclear beta-catenin stimulation,[1]; at 10 µM,2.7% (inactive)
same,nuclear beta-catenin stimulation,"[1]; stimulation, at 2 µM",1.1%
same,insulin secretion stimulation,[2],-2.4% (inactive)
same,viability decrease,[3],-0.95% (inactive)
same,tube area decrease,[4],-3.4% (inactive)
same,GLP1 secretion stimulation,[5],-1.2% (inactive)
same,inhibition of viability,[6],16.1% (inactive)
same,viability decrease (inhibition),[7],46.8% (inactive)
same,viability decrease (inhibition),[8],11.7% (inactive)
same,red/green cell ratio (normalised),[9],0.85 (inactive)
same,normalised cell number,[9]; [15],1.16
same,normalised cell number,[9]; [16],0.98
same,fold change,[10]; [17],0.901 (inactive) and 0.895 (inactive)
same,fold change,[10]; [18],0.475 and 1.33
same,cell count,[10]; [19],8400 and 9760
same,cell count,[10]; [20],9320 and 10900
same,z-score,[13]; [21],-0.299 (inactive) and -0.511 (inactive) and 0.326 (inactive)
same,z-score,[13]; [22],-0.174 and -0.641 and -0.268
same,remaining NAD,[11],10 nM (inactive)
COc1cccc2c1C(=O)c1c(O)c3c(c(O)c1C2=O)C[C@@](O)(C(C)=O)C[C@@H]3O[C@H]1C[C@H](N)[C@H](O)[C@H](C)O1,parasite load remaining,[12],-58.1% (inactive) and -0.15% (inactive) and 3.79% (active)
same,viability,[12],28.9% and 25.6% and 228%
same,nuclear beta-catenin stimulation,[1]; at 10 µM,61.7% (active)
same,nuclear beta-catenin stimulation,"[1]; stimulation, at 2 µM",102%
same,insulin secretion stimulation,[2],-0.6% (inactive)
same,viability decrease,[3],65.5% (active)
same,tube area decrease,[4],-9.1% (active)
same,GLP1 secretion stimulation,[5],3.4% (inactive)
same,inhibition of viability,[6],88.6% (active)
same,viability decrease (inhibition),[7],127% (active)
same,viability decrease (inhibition),[8],93.9% (active)
same,red/green cell ratio (normalised),[9],2.72 (active)
same,normalised cell number,[9]; [15],0.23
same,normalised cell number,[9]; [16],0.62
same,fold change,[10]; [17],0.88 (inactive) and 0.929 (inactive) and 0.993 (inactive)
same,fold change,[10]; [18],0.91 and 1.93 and 1.28
same,cell count,[10]; [19],2140 and 2610 and 2580
same,cell count,[10]; [20],2420 and 2800 and 2590
same,z-score,[13]; [21],-1.94 (inactive) and 4.97 (active)
same,z-score,[13]; [22],-1.44 and -0.671
same,remaining NAD,[11],10 nM (inactive)
COc1cc2c(c(OC)c1OC)-c1ccc(OC)c(=O)cc1[C@@H](NC(C)=O)CC2,survival,[14],0.333 (inactive)
same,nuclear beta-catenin stimulation,[1]; at 10 µM,77.5% (active)
same,nuclear beta-catenin stimulation,"[1]; stimulation, at 2 µM",72.6%
same,insulin secretion stimulation,[2],2.2% (inactive)
same,viability decrease,[3],97.2% (active)
same,tube area decrease,[4],105% (active)
same,GLP1 secretion stimulation,[5],-3.6% (inactive)
same,inhibition of viability,[6],75% (active)
same,viability decrease (inhibition),[7],43.3% (inactive)
same,viability decrease (inhibition),[8],58.2% (active)
same,red/green cell ratio (normalised),[9],1.19 (inactive)
same,normalised cell number,[9]; [15],0.19
same,normalised cell number,[9]; [16],0.23
same,fold change,[10]; [17],1.43 (inactive) and 1.18 (inactive) and 0.984 (inactive)
same,fold change,[10]; [18],1.13 and 1.5 and 0.402
same,cell count,[10]; [19],1890 and 1930 and 1700
same,cell count,[10]; [20],1330 and 1630 and 1730
same,z-score,[13]; [21],-2.22 (inactive)
same,z-score,[13]; [22],-0.272
same,remaining NAD,[11],10 nM (inactive)
Cc1cc(=O)oc2cc(O)ccc12,survival,[14],5.33 (inactive)
same,parasite load remaining,[12],118% (inactive)
same,viability,[12],98.7%
same,nuclear beta-catenin stimulation,[1]; at 10 µM,-0.6% (inactive)
same,nuclear beta-catenin stimulation,"[1]; stimulation, at 2 µM",-0.4%
same,insulin secretion stimulation,[2],-1.7% (inactive)
same,viability decrease,[3],-10.2% (inactive)
same,tube area decrease,[4],-7.2% (inactive)
same,GLP1 secretion stimulation,[5],3.1% (inactive)
same,inhibition of viability,[6],13.6% (inactive)
same,viability decrease (inhibition),[7],12.3% (inactive)
same,viability decrease (inhibition),[8],-2.45% (inactive)
same,red/green cell ratio (normalised),[9],0.94 (inactive)
same,normalised cell number,[9]; [15],1.05
same,normalised cell number,[9]; [16],0.99
same,fold change,[10]; [17],0.873 (inactive) and 0.847 (inactive) and 0.939 (inactive)
same,fold change,[10]; [18],1.07 and 1.58 and 0.709
same,cell count,[10]; [19],8530 and 9030 and 8940
same,cell count,[10]; [20],9770 and 10700 and 9520
same,z-score,[13]; [21],-0.289 (inactive) and 0.464 (inactive)
same,z-score,[13]; [22],0.286 and 0.338
same,remaining NAD,[11],10 nM (inactive)
